Test results from the supplement of paper PMC12645437, “Orthogonal IMiD-Degron Pairs Induce Selective Protein Degradation in Cells” (ACS Chemical Biology, 2025).
Over roughly 8,300 sequences, “log2 fold change of degron read counts, EGFP-low vs EGFP+ sorted cells (limma voom), compound-induced degradation” has its median near -1.1; the highest 2% begin near 3.2. The full list was thinned out, with the highest values kept by preference.

Target: T1, CRBN, Q96SW2
T1 chain: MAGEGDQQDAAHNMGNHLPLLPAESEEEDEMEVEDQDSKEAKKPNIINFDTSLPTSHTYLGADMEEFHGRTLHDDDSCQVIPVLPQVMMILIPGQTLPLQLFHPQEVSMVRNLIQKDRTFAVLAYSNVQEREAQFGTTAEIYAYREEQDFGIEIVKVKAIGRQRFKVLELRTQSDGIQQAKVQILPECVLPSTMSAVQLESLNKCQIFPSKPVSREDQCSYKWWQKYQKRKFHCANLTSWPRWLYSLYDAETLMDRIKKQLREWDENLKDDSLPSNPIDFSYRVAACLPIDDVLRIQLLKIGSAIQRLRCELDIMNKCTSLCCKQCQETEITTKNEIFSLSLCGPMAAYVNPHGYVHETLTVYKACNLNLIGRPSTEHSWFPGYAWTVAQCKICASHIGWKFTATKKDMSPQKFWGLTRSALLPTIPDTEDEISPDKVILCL
Assay: log2 fold change of degron read counts, EGFP-low vs EGFP+ sorted cells (limma voom), compound-induced degradation; higher = more compound-induced degradation of the degron-EGFP fusion; degrons are variants of IKZF1/3 zinc finger 2; compound dose not given here
Details: Jurkat, 18 h

[1] = compound: compound 19 (5-tert-butyl-thalidomide)
[2] = compound: compound 22 (5-morpholino-thalidomide)
[3] = compound: compound 33 (diphenyl IMiD analogue)
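Also: pooled lentiviral library of zinc finger degron-EGFP fusions in mCherry-positive Jurkat cells, FACS-sorted after compound exposure, with degron abundance counted by next-generation sequencing.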

FVCDVCGAGFTQKGNLLRHIKL [46F_47V_49D_50V_52G_53A_54G_55F_67L_, Q9UKT9]
log2 fold change of degron read counts [1]: -0.789 | log2 fold change of degron read counts [2]: 1.19 | log2 fold change of degron read counts [3]: -0.11 | log2 fold change of degron read counts (compound: thalidomide): 0.879

FECDQCGALFTQKGNLLRHIKL [46F_47E_49D_50Q_52G_53A_54L_55F_67L_, Q9UKT9]
log2 fold change of degron read counts [1]: -3.05 | log2 fold change of degron read counts [2]: -3.86 | log2 fold change of degron read counts [3]: -3.38 | log2 fold change of degron read counts (compound: thalidomide): -2.52

FDCNVCGAFFTQKGNLLRHIKL [46F_47D_49N_50V_52G_53A_54F_55F_67L_, Q9UKT9]
log2 fold change of degron read counts [1]: -2.06 | log2 fold change of degron read counts [2]: -2.22 | log2 fold change of degron read counts [3]: -1.25 | log2 fold change of degron read counts (compound: thalidomide): -1.25

FRCEICGAHFTQKGNLLRHIKL [46F_47R_49E_50I_52G_53A_54H_55F_67L_, Q9UKT9]
log2 fold change of degron read counts [1]: -0.542 | log2 fold change of degron read counts [2]: -0.83 | log2 fold change of degron read counts [3]: 0.979 | log2 fold change of degron read counts (compound: thalidomide): 0.735

LDCEICGFNCTQKGNLLRHIKL [46L_47D_49E_50I_52G_53F_54N_55C_67L_, Q9UKT9]
log2 fold change of degron read counts [1]: -1.97 | log2 fold change of degron read counts [2]: -2.54 | log2 fold change of degron read counts [3]: -2.01 | log2 fold change of degron read counts (compound: thalidomide): -1.74

FACEVCGAAFTQKGNLLRHIKL [46F_47A_49E_50V_52G_53A_54A_55F_67L_, Q9UKT9]
log2 fold change of degron read counts [1]: 3.64 | log2 fold change of degron read counts [2]: 2.99 | log2 fold change of degron read counts [3]: 1.02 | log2 fold change of degron read counts (compound: thalidomide): 1.31

FVCEVCGAAFTQKGNLLRHIKL [46F_47V_49E_50V_52G_53A_54A_55F_67L_, Q9UKT9]
log2 fold change of degron read counts [1]: 1.64 | log2 fold change of degron read counts [2]: 3.28 | log2 fold change of degron read counts [3]: 2.3 | log2 fold change of degron read counts (compound: thalidomide): 3.36

FECEVCGAAFTQKGNLLRHIKL [46F_47E_49E_50V_52G_53A_54A_55F_67L_, Q9UKT9]
log2 fold change of degron read counts [1]: 2.56 | log2 fold change of degron read counts [2]: -0.651 | log2 fold change of degron read counts [3]: 1.75 | log2 fold change of degron read counts (compound: thalidomide): 2.51

FFCEVCGAAFTQKGNLLRHIKL [46F_47F_49E_50V_52G_53A_54A_55F_67L_, Q9UKT9]
log2 fold change of degron read counts [1]: 3.47 | log2 fold change of degron read counts [2]: 3.39 | log2 fold change of degron read counts [3]: 2.35 | log2 fold change of degron read counts (compound: thalidomide): 1.61

FRCEVCGAAFTQKGNLLRHIKL [46F_47R_49E_50V_52G_53A_54A_55F_67L_, Q9UKT9]
log2 fold change of degron read counts [1]: 2.61 | log2 fold change of degron read counts [2]: 2.62 | log2 fold change of degron read counts [3]: 2.86 | log2 fold change of degron read counts (compound: thalidomide): 2.62

FLCEVCGAAFTQKGNLLRHIKL [46F_47L_49E_50V_52G_53A_54A_55F_67L_, Q9UKT9]
log2 fold change of degron read counts [1]: 1.91 | log2 fold change of degron read counts [2]: 0.166 | log2 fold change of degron read counts [3]: 1.52 | log2 fold change of degron read counts (compound: thalidomide): 1.55

FICEVCGAAFTQKGNLLRHIKL [46F_47I_49E_50V_52G_53A_54A_55F_67L_, Q9UKT9]
log2 fold change of degron read counts [1]: 0.0772 | log2 fold change of degron read counts [2]: 3 | log2 fold change of degron read counts [3]: 2.31 | log2 fold change of degron read counts (compound: thalidomide): 3.04

FFCPVCGAAFTQKGNLLRHIKL [46F_47F_49P_50V_52G_53A_54A_55F_67L_, Q9UKT9]
log2 fold change of degron read counts [1]: 2.88 | log2 fold change of degron read counts [2]: 2.91 | log2 fold change of degron read counts [3]: 2.41 | log2 fold change of degron read counts (compound: thalidomide): 1.09
